# The whole screen tested about 48,000 compounds, of which about 13,000 (27%) showed an effect of 50% or more. The list shows a part of the results.
# Tested on: Wolbachia pipientis
# Experiment: Anti-Wolbachia Cell-Based Screen
# Format: functional
# Parameters: scale not given: in the data most compounds retested in dose-response had high values
# Conditions: 5 µM
row,Structure (SMILES),Percent Effect [%]
1,CC(=O)N1C[C@H]2CNC[C@@]2(C(=O)NCCNc2ccncc2C)C1,-5.626
2,Cc1cccc(CN2C[C@@H]3CN(Cc4ccoc4)CCO[C@@H]3C2)n1.O=C(O)C(F)(F)F.O=C(O)C(F)(F)F.O=C(O)C(F)(F)F,-28.06
3,C[C@@H]1CN2C[C@H](O)CC2CN1Cc1ccncc1 (stereo partly specified),148.8
4,O=C(O)C(F)(F)F.O=C(O)C(F)(F)F.O=C([C@H]1CN(Cc2cccnc2)C[C@H]2OCC[C@@H]12)N1CCCO1,-1.635
5,COCCN1CCN(c2ccc(C)nn2)Cc2cccnc21.O=C(O)C(F)(F)F,-12.27
6,CN1CCC(N(C)c2ccccc2CNCc2ccco2)CC1,13.84
7,CNC(=O)c1ccc2c(c1)C1(CCN(C(C)C)CC1)C(=O)N2.O=C(O)C(F)(F)F,95.47
8,COc1ncnc(N)c1CNCCc1ccccc1,127.7
9,CN(C)Cc1cncc2c1CCN(Cc1ccoc1)C2.Cl.Cl.Cl,105
10,C/C(=C\c1ccco1)CN(C)C(C)Cc1cc(C)ccn1 (stereo unspecified),32.02
11,O=C(C1CCCC1)N1CCO[C@@H]2CNC[C@@H]21,-1.725
12,NC(=O)CN1CCCN(C(=O)Cc2ccc3c(c2)OCO3)CC1,-4.573
13,N#Cc1cccc(CN2CCO[C@@H]3CNC[C@@H]32)c1,-0.4846
14,COCCn1cc(C(=O)NCCS(N)(=O)=O)c2ccccc21,11.42
15,COc1c(Br)cc(Br)cc1CNC(C)Cn1cccn1 (stereo unspecified),3.191
16,Cc1cccc(CN2C(=O)CC[C@H]3[C@@H]2CCN3CC(=O)N(C)C)n1.O=C(O)C(F)(F)F.O=C(O)C(F)(F)F,6.381
17,CC[C@@H]1N(Cc2ccncc2)CCC[C@]12CCC(=O)N2CCOC.O=C(O)C(F)(F)F.O=C(O)C(F)(F)F,102.9
18,O=C(C1CCN(S(=O)(=O)N2CCCC2)CC1)N1CCC2(CC1)OCCO2,110.6
19,COCCN1CCCC12CCN(Cc1cccnc1OC)CC2.O=C(O)C(F)(F)F.O=C(O)C(F)(F)F,-1.646
20,Cc1cc(CN2C[C@@H]3COC[C@]3(CNC(=O)N3CCCC3)C2)no1.O=C(O)C(F)(F)F,-10.59
21,CN(C)CCN1CCCC12CCN(C(=O)c1ccncc1)CC2.O=C(O)C(F)(F)F.O=C(O)C(F)(F)F,105

row,Structure (SMILES),Percent Effect [%]
1,O=C(O)C(F)(F)F.c1cnc(N2CCOCC3(CN(Cc4nccs4)CCO3)C2)nc1 (stereo unspecified),8.217
2,O=C(O)C(F)(F)F.O=C(O)C(F)(F)F.c1ccc(CO[C@@H]2C[C@H]3CN(c4ncccn4)CCN3C2)cc1,2.223
3,Cn1cc(N2CC[C@@H]3CN(Cc4ccncc4)C[C@H]3C2=O)cn1.O=C(O)C(F)(F)F.O=C(O)C(F)(F)F,-47.34
4,Cc1ccccc1-n1cc(C2=CCN(CCn3cc[nH]c3=O)CC2)cn1,20.16
5,O=C(NCC1CC[C@@]2(CNCCOC2)O1)c1cccnc1 (stereo partly specified),-3.368
6,C[C@@H]1CN(Cc2ccco2)CCN1C(=O)Cc1ccccc1F,87.95
7,O=C(C1CC1)N1CCc2c(ncnc2N2CCN3CCCC3C2)C1 (stereo unspecified),16.5
8,COCCN1C[C@@H]2OCCN(c3ccnc(N(C)C)n3)[C@@H]2C1,104.4
9,CO[C@H]1CCN(Cc2ccccn2)[C@@H]2CN(Cc3ccco3)C[C@H]12.O=C(O)C(F)(F)F.O=C(O)C(F)(F)F.O=C(O)C(F)(F)F,-3.065
10,CC(C)C(NC(=O)c1ccccc1F)C(=O)N1CCC2(CC1)OCCO2 (stereo unspecified),-11.28
11,Cc1cccc(-n2nnnc2C2(NCc3ccco3)CCCCC2)c1,79.56
12,CN1C(=O)CC2(CCNCC2)c2ccccc21,-12.38
13,COCC1CC2(CCN(c3ccc(C)nn3)CC2)CN1C(C)C.O=C(O)C(F)(F)F (stereo unspecified),99.94
14,Cc1ccc(C(=O)N2C[C@@H]3CCCO[C@@H]3[C@H](N3CCCC3)C2)cn1.O=C(O)C(F)(F)F.O=C(O)C(F)(F)F,-21.68
15,O=C(N1CCCO1)[C@@]12CCO[C@@H]1CCN(Cc1cccnc1)C2.O=C(O)C(F)(F)F.O=C(O)C(F)(F)F,92.31
16,CCN1CCC2(CC1)CC(Nc1ncccn1)CO2 (stereo unspecified),-3.551
17,CCc1noc(CN(C)CCC(=O)Nc2ccc(C#N)c(Cl)c2)n1,4.268
18,O=C(C[C@@H]1COC[C@H]2CN(Cc3cccnc3)C[C@@H]12)NCC1CC1.O=C(O)C(F)(F)F.O=C(O)C(F)(F)F,115.9
19,CC(=O)N1CC2(CCNCC2)c2cc(Cl)ccc21.Cl,94.12
20,Cc1cccc(CN2C(=O)C[C@H]3[C@@H]2CCN3Cc2cccs2)n1.O=C(O)C(F)(F)F.O=C(O)C(F)(F)F,4.955
21,O=C(NCCc1ccncc1)[C@H]1CC[C@@H]2[C@@H](CCN2CC2CC2)O1.O=C(O)C(F)(F)F.O=C(O)C(F)(F)F,1.654

row,Structure (SMILES),Percent Effect [%]
1,COCCNC(=O)[C@H]1C[C@@H]2CCN(Cc3ccncc3)C[C@H]2O1.O=C(O)C(F)(F)F.O=C(O)C(F)(F)F,99.07
2,CO[C@@H]1CCN(S(=O)(=O)N(C)C)[C@@H]2CN(Cc3ccncc3)C[C@@H]21.O=C(O)C(F)(F)F.O=C(O)C(F)(F)F,7.733
3,COc1ccc(CNC(C)Cn2cccn2)cc1OC (stereo unspecified),104.4
4,Cc1cc(CN2C[C@@H]3COC[C@]3(CNC(=O)N(C)C)C2)no1.O=C(O)C(F)(F)F,-12.05
5,Cc1n[nH]c(C)c1CC(=O)N1CCCN(C)C2(CCN(C)CC2)C1,0.449
6,Fc1cccc(O[C@@H]2C[C@H]3CN(Cc4ccccn4)CCN3C2)c1.O=C(O)C(F)(F)F.O=C(O)C(F)(F)F,-1.961
7,CC(C)CN1CCC2(CC1)CN(C(=O)C(C)C)C2.O=C(O)C(F)(F)F,-9.801
8,O=C(c1ccnc(-n2cnnc2)c1)N1CCCC2(CCNC2)C1 (stereo unspecified),-10.09
9,Oc1cccc2ccc(CN3CCC4(CCNCC4)C3)nc12,2.778
10,O=C1CO[C@@H]2CNC[C@H]2N1CC1CC1,-15.76
11,COc1cccc(CC(C)NC(=O)NCCc2cccnc2)c1 (stereo unspecified),-9.147
12,CO[C@@H]1CCN(Cc2cccs2)[C@@H]2CN(Cc3ccncc3)C[C@@H]21.O=C(O)C(F)(F)F.O=C(O)C(F)(F)F.O=C(O)C(F)(F)F,96.91
13,CCN(CC)C(=O)C1CCC2(CCNCC2)O1.Cl (stereo unspecified),-5.53
14,O[C@@]1(CNCCCOc2cccnc2)CCCN2CCCC[C@@H]21,-22.25
15,CSc1nccc(N2CCN(C)C3(CCNC(=O)CC3)C2)n1 (stereo unspecified),-8.805
16,CNCCc1nc2cc(Cl)ccc2[nH]1.Cl.Cl,8.686
17,COCc1cn(C[C@H]2C[C@@H]3CCN2C[C@@H]3C(=O)N2CCOCC2)nn1,-6.421
18,Cc1nc(CN2CCN3C[C@H](Oc4cncnc4)C[C@H]3C2)cs1.O=C(O)C(F)(F)F.O=C(O)C(F)(F)F,123.6
19,O=C(O)C(F)(F)F.c1coc(CNc2ncc3c(n2)C2(CCNC2)COC3)c1 (stereo unspecified),-4.361

# — ChEMBL document CHEMBL3988442, “University of Dundee, Small-Polar-MMV Screening Library” (2021)
